aSyn 5UTR act: Activators working through SNCA 5'UTR binding (MLPCN); alpha-synuclein 5'UTR reporter, activators screen; activity score, % (tested at 7.5 µM), hits read low; 300,000 tested, 7.1% active; in the data active = activity score below about -60%
Active calls of the source: *. The list is a sample of the results.

SMILES	aSyn 5UTR act
CN1/C(=C\C=C2/C(=O)Oc3ccccc3C2=O)C(C)(C)c2ccccc21	-123.3*
Cc1c(Cl)cccc1N=c1c([N+](=O)[O-])nn(-c2ccccc2)n1O	-140.7*
CC(C)(C)CC(=O)Nc1ccc(-c2cn3cccnc3n2)cc1	-80.0*
Oc1ccccc1OCc1nc2ccccc2s1	-113.4*
COc1ccc(-n2c(SCC(=O)Nc3ccc(Br)cc3)nc(O)cc2=O)cc1	-118.9*
CSc1ccc(/C=N/NC(=O)c2ccc(O)cc2)cc1	-116.9*
COc1ccccc1NC(=O)c1c(O)c2ccccc2[nH]c1=O	-76.3*
Cn1cc([N+](=O)[O-])c(C(=O)Nc2nc(-c3ccc(Cl)cc3)cs2)n1	62.8
Nc1c(C(=O)Nc2nc3ccccc3s2)sc2nc(-c3cccs3)ccc12	105.7
c1ccc(CCc2nc(-c3cccnc3)no2)cc1	-90.1*
c1ccc2c(c1)oc1c(Nc3ccc(CN4CCOCC4)cc3)ncnc12	-101.7*
Cc1ccc(C)c(NC(=O)c2ccccc2O)c1	-96.3*
CCc1ccc2c(c1)C1(C(=O)N2)N2CCCC2C(C(=O)c2ccc3ccccc3c2)C12C(=O)Nc1ccccc12 (configuration not stated)	-127.1*
O=C(NC1CCCCCCC1)c1c(O)c2ccccc2[nH]c1=O	-99.4*
Cc1cc2nc(-c3cccnc3SCC(=O)NCc3ccco3)[nH]c2cc1C	-144.8*
COC(=O)c1ccc(/C=N/NC(=O)c2cccc(F)c2)cc1	-133.9*
CCN(CC)CCN(C(=O)c1cc2c(ccc3ccccc32)oc1=O)c1nc2cc3c(cc2s1)OCCO3	78.2
CCCCCc1nnc(NC(=O)C2CCCO2)s1 (configuration not stated)	-90.3*
O=Nc1c(-c2ccccc2)cc2ccccn12	-211.2*
O=C(Cc1ccccc1F)Nc1nc(-c2ccc(F)c(F)c2)cs1	-85.1*
CCOc1ccc(-n2nc3ccc(N)cc3n2)cc1	73.2
O=C(Nc1cccc(Cl)c1)c1ccc(OC(=S)N2CCOCC2)cc1	-182.4*
CN(C)c1ccc(N=Nc2ccccc2C(=O)OCC(=O)NC2CCCC2)cc1	-112.3*
CSc1nc(-c2ccc(Cl)cc2)nn1S(=O)(=O)c1ccccc1	-73.6*
COc1ccccc1NC(=O)c1cnc2n(c1=O)CCS2	-133.1*
SMILES	aSyn 5UTR act
Cc1ccc(/C=N/NC(=O)c2ccoc2C)s1	-120.0*
COC(=O)c1ccc(COC(=O)c2nn(C)c(=O)c3ccccc23)cc1	-64.3*
O=C(c1cc(-c2ccc(Cl)c(Cl)c2)on1)N1CCCCCC1	-197.9*
CSC1=NC(C)(C)CC2(C)Nc3ccccc3N12 (configuration not stated)	-87.8*
Fc1ccc(OCc2nc3ccccc3s2)cc1	-178.3*
CCn1c(SC(C)C)nnc1-c1cc(-c2ccccc2)sc1N	-171.4*
COc1ccc(-c2ccc(/C=C3/C(=N)N4C=CSC4=NC3=O)o2)c([N+](=O)[O-])c1	-116.4*
CCN(CC)C(=O)CCCOc1ccc(Cl)cc1Cl	-96.1*
CCOC(=O)c1sc2nc3n(c(=O)c2c1C)CCCCC3	-213.8*
COc1ccc(C(=O)Nc2nnc(SCC(=O)Nc3ccc(NC(C)=O)cc3)s2)c(OC)c1	-63.1*
COc1cc(NC(=O)CC(C)C)ccc1NC(=O)c1ccco1	-119.1*
c1ccc(Nc2ccccc2Nc2ccccn2)nc1	-63.0*
CCCCOc1ncnc2c1[nH]c1ccccc12	-81.5*
COc1ccc(-n2c(C)cc(C(=O)CCl)c2C)cc1	65.4
COc1ccc(-c2nc3ccccc3s2)cc1O	85.4
N/C(=N\N=C\c1ccc([N+](=O)[O-])cc1)c1nonc1N	-154.5*
CCc1nc2oc3ccccc3c(=O)c2c(=O)n1-c1ccccc1	-314.6*
CN(C)c1ccc(NC(=O)c2ccc(COc3cccc(Cl)c3)o2)cc1	-112.0*
CC(=O)c1ccc(NC(=S)NCCc2ccc(S(N)(=O)=O)cc2)cc1	-79.6*
CCC(=O)NC(=S)Nc1ccc(N2CCOCC2)cc1	-81.8*
COc1ccc(CNc2ncc(-c3ccc(F)cc3)n2C)c2ccccc12	65.1
CCSc1nnc(NC(=O)c2ccccc2)s1	-94.5*
CC(C)(C)c1ccc(-c2noc(CCC(N)=O)n2)cc1	90.8
CCOc1ccc2nc(NC(=O)c3cnc(C)cn3)sc2c1	-68.5*
O=C(NCC(=O)N1CCCCC1)c1ccc(Cl)cc1Cl	-117.0*
SMILES	aSyn 5UTR act
C/C(=N\Nc1cccc2cccnc12)c1ccccc1O	-204.4*
CN(C(=O)c1cccnc1)c1nc(-c2ccccc2)cs1	-128.3*
CCc1cc(C(=O)Nc2ccc(OC)nc2)sc1C	-94.5*
c1ccc(-c2cn3c4c(sc3n2)CCCC4)cc1	116.8
CN1CCN(C2Cc3cc(Cl)ccc3Sc3cc(F)ccc32)CC1 (configuration not stated)	100.8
CN1CCSc2ccc(C(=O)Nc3cc(F)ccc3F)cc21	-98.2*
Cc1[nH]cnc1C(=O)N/N=C/c1c(Cl)cccc1Cl	-72.6*
COc1ccc(C(=O)Nc2sc3c(c2C(=O)O)CC(C)(C)OC3)cc1	62.9
Cc1ccc(/C=N/Nc2nncc(-c3ccccc3)n2)o1	-99.1*
Cc1ccccc1C(=O)N/N=C/c1ccc([N+](=O)[O-])s1	93.4
Cc1cc2nc(-c3cccnc3SCC(=O)NC3CC3)[nH]c2cc1C	-114.8*
CC(c1ccccn1)N(C)C(=O)c1ccc2nc(Cc3ccccc3F)oc2c1 (configuration not stated)	-101.9*
O=C(NCC1CCCO1)c1sc2ccccc2c1Cl (configuration not stated)	-105.6*
CCOC(=O)c1c(NC(=S)N2CCN(C)CC2)sc2c1CCN(C(=O)OCC)C2	-62.9*
CCc1cc2c(=O)[nH]c(-c3ccccn3)nc2s1	59.5
COC(=O)c1cccc(NC(=O)NC23CC4CC(CC(C4)C2)C3)c1	-98.2*
Cc1ccc2cc3cc(C(=O)NC4CC4)oc3nc2c1	-133.6*
CCN(CC)CC(=O)Nc1scc2c1c(=O)oc1ccccc12	-124.4*
Oc1nc(Nc2ccccc2)sc1/C=C1\C=Nc2ccccc21	-111.9*
COc1cccc(NC(=O)c2sc3nc4n(c(=O)c3c2C)CCC4)c1	-113.5*
O=C(NCCc1ccc2c(c1)OCCO2)c1ccccc1F	-110.4*
CCOc1ccccc1/C=N/Nc1ccccc1[N+](=O)[O-]	-303.8*
Cc1cc(C)nc(Nc2n[nH]c(-c3ccccc3C)n2)n1	-136.0*
Cc1nc2oc3ccc(Cl)cc3c(=O)c2cc1C(=O)O	-61.9*
Cc1ccc(NC(=O)n2ncc3c(C)cccc32)cc1F	-70.9*
SMILES	aSyn 5UTR act
COc1cc2ccccc2cc1C(=O)Nc1cccnc1	-138.6*
COc1ccc(C(=O)/C=C(\C)Nc2ccc3c(c2)OCO3)cc1	-169.5*
O=C(Nc1ccc2c(c1)OCO2)Nc1ccccc1F	-135.9*
O=C(N/N=C/c1ccc([N+](=O)[O-])cc1)c1cccs1	-118.2*
NS(=O)(=O)c1ccc(O)c(NC(=O)c2ccc([N+](=O)[O-])o2)c1	-62.0*
COc1cccc(-c2cc(=O)c3cc(NC(=O)c4ccc(Cl)cc4)ccc3[nH]2)c1	-68.4*
CCOC(CNC(=O)c1ccc2nc(N3CCC(C)CC3)sc2c1)OCC	-179.6*

Screening data as filed in PubChem BioAssay.
